Records with an inconclusive call do not appear. The source made the active and inactive calls. How the source made its calls, unless noted: active means hit-call score of the fitted dose curve at least 0.9, where 1 is the maximum; inactive means score below 0.9.
Experiment: CCTE_Harrill_HTTr_Viability_MCF7: CCTE's 6-hour Cell Viability Assessment for the High-Throughput Transcriptomics (HTTr) Platform, in MCF-7 cells cultured in DMEM + 10% fetal bovine serum, Harrill Lab (AID 2284010)
Summary of the method: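 Propidium iodide exclusion, imaged by high-content analysis, gauged viability after a six-hour exposure across eight concentrations. Cells were MCF-7 grown in DMEM with 10% fetal bovine serum; fits run in both directions against DMSO.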

Structure (SMILES) | outcome
OC[C@H]1O[C@@H](Oc2ccc(O)cc2)[C@H](O)[C@@H](O)[C@@H]1O | inactive
O=CCc1ccccc1 | inactive
CC(O)C1CCCCC1 (stereo not drawn) | inactive
O=c1c(O)c(-c2ccc(O)cc2)oc2cc(O)cc(O)c12 | inactive
CCCCCCOC(=O)CCC | inactive
CC(=O)CC(=O)Nc1ccccc1 | inactive
CC(C)C[C@H](NC(=O)OCC1c2ccccc2-c2ccccc21)C(=O)O | inactive
CCCCCCCCCC(=O)OC | inactive
O=C(O)c1ccc(O)cc1 | inactive
c1ccc(Oc2ccccc2)cc1 | inactive
CC1(C)COCN1 | inactive
COC(=O)Nc1ccc(Cl)c(Cl)c1 | inactive
CS(C)=O | inactive
CN1C(=O)c2ccccc2C1=O | inactive
CC1(C)O[C@@H]2[C@@H](CO[C@@]3(COS(N)(=O)=O)OC(C)(C)O[C@@H]23)O1 | inactive
CS(=O)(=O)c1ccc(Cl)cc1 | inactive
O=C(c1ccccc1)C(O)c1ccccc1 (stereo not drawn) | inactive
Cc1ccc(-c2ccccc2)cc1 | inactive

Experiment: CCTE_Harrill_HTTr_Apoptosis_MCF7: CCTE's 6-hour Apoptosis Assessment for the High-Throughput Transcriptomics (HTTr) Platform, in MCF-7 cells cultured in DMEM + 10% fetal bovine serum, Harrill Lab (AID 2284011)
Summary of the method: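 Apoptosis in MCF-7 cells grown in DMEM with 10% fetal bovine serum was scored after a six hour exposure by high content imaging of caspase-3/7 activation (CellEvent Caspase 3/7 Green), with DMSO serving as negative control and baseline.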

Structure (SMILES) | outcome | AC50
O=C(O)CCCCCCCCCCCC(=O)O | inactive | 
C=CCOC(=O)CCCCCC | inactive | 
Cc1ncc([N+](=O)[O-])n1CCO | inactive | 
C[C@H]1C[C@@H](O)CC(C)(C)C1 | inactive | 
COc1cc([C@@H]2c3cc4c(cc3[C@@H](O[C@@H]3O[C@@H]5CO[C@@H](C)O[C@H]5[C@H](O)[C@H]3O)[C@H]3COC(=O)[C@H]23)OCO4)cc(OC)c1O | inactive | 
O=[N+]([O-])c1cccc(Cl)c1 | inactive | 
CN(C)CCOc1ccc(/C(=C(/CCCl)c2ccccc2)c2ccccc2)cc1 |  | 50 µM (active)
CC(C)(CO)[C@@H](O)C(=O)NCCC(=O)O | inactive | 
CC1=CC[C@@]23C[C@@H]1C(C)(C)[C@@H]2CC[C@H]3C | inactive | 
CC(C)(C)C1=CC(=O)C(C(C)(C)C)=CC1=O | inactive | 
O=C(O)c1cccnc1C(=O)O | inactive | 
CS(=O)(=O)c1ccc(C2=C(c3ccccc3)C(=O)OC2)cc1 | inactive | 
OCCc1ccccc1 | inactive | 
O=P(O)(O)O | inactive | 
CC(C)NCC(O)COc1ccc(CC(N)=O)cc1 (stereo not drawn) | inactive | 
CC(C)(C)c1ccc(C(=O)O)cc1 | inactive | 
Clc1cc(Cl)c(-c2c(Cl)c(Cl)cc(Cl)c2Cl)cc1Cl | inactive | 
CCCC1O[C@@H]2C[C@H]3[C@@H]4CCC5=CC(=O)C=C[C@]5(C)[C@H]4[C@@H](O)C[C@]3(C)[C@]2(C(=O)CO)O1 (stereo partly drawn) | inactive | 
CCC1(c2ccccc2)C(=O)NCNC1=O | inactive | 
C=C(C)[C@H]1CC=C(C)C(=O)C1 | inactive | 

Structure (SMILES) | outcome | AC50
Clc1ccc(C(c2ccccc2Cl)C(Cl)Cl)cc1 (stereo not drawn) | inactive | 
OC[C@H]1O[C@@H](Oc2ccc(O)cc2)[C@H](O)[C@@H](O)[C@@H]1O | inactive | 
O=CCc1ccccc1 | inactive | 
CC(O)C1CCCCC1 (stereo not drawn) | inactive | 
O=c1c(O)c(-c2ccc(O)cc2)oc2cc(O)cc(O)c12 | inactive | 
CCCCCCOC(=O)CCC | inactive | 
CC(=O)CC(=O)Nc1ccccc1 | inactive | 
CC(C)C[C@H](NC(=O)OCC1c2ccccc2-c2ccccc21)C(=O)O | inactive | 
CCCCCCCCCC(=O)OC | inactive | 
O=C(O)c1ccc(O)cc1 | inactive | 
c1ccc(Oc2ccccc2)cc1 | inactive | 
CC1(C)COCN1 | inactive | 
COC(=O)Nc1ccc(Cl)c(Cl)c1 | inactive | 
CS(C)=O | inactive | 
CN1C(=O)c2ccccc2C1=O | inactive | 
CC1(C)O[C@@H]2[C@@H](CO[C@@]3(COS(N)(=O)=O)OC(C)(C)O[C@@H]23)O1 | inactive | 
CS(=O)(=O)c1ccc(Cl)cc1 | inactive | 
O=C(c1ccccc1)C(O)c1ccccc1 (stereo not drawn) | inactive | 
Cc1ccc(-c2ccccc2)cc1 | inactive | 

Experiment: CCTE_Harrill_HTTr_CellCount_MCF7: CCTE's Cell Proliferation Assessment for the High-Throughput Transcriptomics (HTTr) Platform, Harrill Lab (AID 2284012; active means hit-call score of the fitted dose curve at least 0.9, where 1 is the maximum;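 further: cells exposed to compound for six hours; intended direction is loss of nuclei count meaning fewer cells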)
Summary of the method: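 Cell count from high-content imaging of Hoechst-labeled nuclei serves as viability/growth readout. Chemicals were applied to MCF-7 cells in eight concentrations for six hours, with fitting in both directions relative to DMSO.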

Structure (SMILES) | outcome
O=C(O)CCCCCCCCCCCC(=O)O | inactive
C=CCOC(=O)CCCCCC | inactive
C[C@H]1C[C@@H](O)CC(C)(C)C1 | inactive
O=[N+]([O-])c1cccc(Cl)c1 | inactive
CN(C)CCOc1ccc(/C(=C(/CCCl)c2ccccc2)c2ccccc2)cc1 | inactive
CC(C)(CO)[C@@H](O)C(=O)NCCC(=O)O | inactive
CC(C)(C)C1=CC(=O)C(C(C)(C)C)=CC1=O | inactive
O=C(O)c1cccnc1C(=O)O | inactive
OCCc1ccccc1 | inactive
CC(C)(C)c1ccc(C(=O)O)cc1 | inactive
Clc1cc(Cl)c(-c2c(Cl)c(Cl)cc(Cl)c2Cl)cc1Cl | inactive
CCC1(c2ccccc2)C(=O)NCNC1=O | inactive
C=C(C)[C@H]1CC=C(C)C(=O)C1 | inactive
Clc1ccc(C(c2ccccc2Cl)C(Cl)Cl)cc1 (stereo not drawn) | inactive
CC(O)C1CCCCC1 (stereo not drawn) | inactive
O=c1c(O)c(-c2ccc(O)cc2)oc2cc(O)cc(O)c12 | inactive
CCCCCCOC(=O)CCC | inactive
CC(=O)CC(=O)Nc1ccccc1 | inactive
CC(C)C[C@H](NC(=O)OCC1c2ccccc2-c2ccccc21)C(=O)O | inactive
CCCCCCCCCC(=O)OC | inactive
O=C(O)c1ccc(O)cc1 | inactive
c1ccc(Oc2ccccc2)cc1 | inactive
CC1(C)COCN1 | inactive
CC1(C)O[C@@H]2[C@@H](CO[C@@]3(COS(N)(=O)=O)OC(C)(C)O[C@@H]23)O1 | inactive
CS(=O)(=O)c1ccc(Cl)cc1 | inactive
Cc1ccc(-c2ccccc2)cc1 | inactive
